Compound activity (PubChem BioAssay)
This is a sample that favours compounds with a hit; in the whole collection about 11% have one here.
IMPase cell inh: qHTS Assay for Identifying the Cell-Membrane Permeable IMPase Inhibitors | Inositol monophosphatase 1 (Rattus norvegicus), P97697 | CHO-M1 cells, IP1 accumulation, HTRF TR-FRET ratio | inhibition (IP1 accumulation), % at 46.1 µM | 120,000 tested, under 10 active; active = well fitted curve in the direction sought with a large enough effect in the signal ratio, not every such curve was filed as active; inconclusive = small, poorly fitted or top-dose-only effect, or a change in a side signal; inactive = no such curve, though single readings can be large or run the other way; the % refers to the signal ratio;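 note: cells stimulated with carbachol in lithium chloride buffer; plate controls were DMSO basal wells for no effect and reference inhibitor wells for full effect; higher means more IMPase inhibition seen as more IP1 and lower FRET ratio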
Target sequence (P97697 whole entry, looked up): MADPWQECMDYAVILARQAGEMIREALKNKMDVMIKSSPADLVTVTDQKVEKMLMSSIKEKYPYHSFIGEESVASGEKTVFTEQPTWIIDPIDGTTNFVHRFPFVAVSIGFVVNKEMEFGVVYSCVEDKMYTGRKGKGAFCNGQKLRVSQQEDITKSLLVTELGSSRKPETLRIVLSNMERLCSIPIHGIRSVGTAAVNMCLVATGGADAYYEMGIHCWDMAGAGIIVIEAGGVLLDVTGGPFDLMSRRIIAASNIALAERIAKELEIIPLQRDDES
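Elevated IP1 in lysates lowers TR-FRET signal (665/620 ratio and 620 channel reported). Cells were CHO-M1, given carbachol (50 uM as added) plus 50mM LiCl, pH 7.4, 30 min, 37C; compounds titrated up to 46 uM; AC50 by Hill equation.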
NPSR antagonist: qHTS Assay for Antagonists of the Neuropeptide S Receptor: cAMP Signal Transduction; Q6W5P4; AID 1461, 2008; 220,000 compounds, 1% hits; Potency, µM (titrated, usually from 38.3 µM), for the others: at the highest dose activity change, negative = inhibition, most hits filed as inhibitors; CHO-NPSR cells, cAMP TR-FRET, antagonist mode; note: potency is the fitted concentration of half-maximal effect; nearly all actives have a fitted effect of over 50% in size
ALDH1A1 block: qHTS Assay for Inhibitors of Aldehyde Dehydrogenase 1 (ALDH1A1); AID 1030, 2008; Aldehyde dehydrogenase 1A1 (Homo sapiens), P00352; Potency, µM (top dose mostly 75.3 µM), for the others: top-dose activity, negative = inhibition, most hits filed as inhibitors; Purified ALDH1A1, NADH fluorescence, propionaldehyde substrate; 220,000 compounds, 7.3% hits; active = well fitted inhibition curve with a large enough effect, not every such curve was filed as active; inconclusive = small, poorly fitted or top-dose-only effect, or another doubt; inactive = no such curve, though single readings can be large or run the other way;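 note: potency is the fitted concentration of half-maximal effect; plate controls were no enzyme wells and a reference inhibitor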
Target sequence (P00352 whole entry, looked up): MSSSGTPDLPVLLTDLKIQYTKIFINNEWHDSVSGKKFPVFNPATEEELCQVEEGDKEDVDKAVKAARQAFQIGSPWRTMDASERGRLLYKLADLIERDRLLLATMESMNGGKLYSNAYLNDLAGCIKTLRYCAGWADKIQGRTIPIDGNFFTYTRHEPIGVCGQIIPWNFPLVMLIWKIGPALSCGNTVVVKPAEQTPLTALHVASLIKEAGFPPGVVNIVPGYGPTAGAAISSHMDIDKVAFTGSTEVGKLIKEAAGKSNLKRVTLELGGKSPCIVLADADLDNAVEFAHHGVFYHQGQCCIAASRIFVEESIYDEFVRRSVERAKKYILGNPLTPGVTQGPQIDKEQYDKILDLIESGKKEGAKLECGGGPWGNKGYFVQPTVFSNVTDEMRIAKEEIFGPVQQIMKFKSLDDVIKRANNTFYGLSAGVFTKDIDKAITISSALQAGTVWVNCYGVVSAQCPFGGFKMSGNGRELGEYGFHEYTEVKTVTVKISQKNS
PNC inhibitor: High Content Assay for Compounds that inhibit the Assembly of the Perinucleolar Compartment | 140,000 compounds, 3.1% hits | PC3M PTB-GFP, PNC prevalence imaging, 16 h; hits give low values | activity change (PNC), negative = inhibition, % at 10 µM | AID 2417, 2010;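 active = readout at or below -70, meaning at least 70% loss of cells showing the perinucleolar compartment, a nuclear body marking cancer cells; inconclusive = readout between -30 and a set limit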;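 note: plate controls were DMSO wells for no effect and camptothecin positive control wells for full effect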
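PC3M cells stably expressing PTB-GFP, 750–1000 cells/well, treated 16 h at 37 °C with compound (23 nl of library stock), in duplicate. After paraformaldehyde fixation and Hoechst stain, imaged at 20x; PNC prevalence scored by image analysis.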
IMPase Li inh: qHTS Assay for Identifying the Cell-Membrane Permeable IMPase Inhibitors: Potentiation with Lithium; CHO-M1 cells, IP1 TR-FRET (IP-One), carbachol + lithium; Potency, µM (titrated, usually from 59.4 µM), inactives show at the highest dose activity, negative = IMPase inhibition, most hits filed as inhibitors; 210,000 compounds, 0.35% hits; AID 1457, 2008;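 note: IP1 builds up when IMPase is blocked and the TR-FRET signal falls; potency is the fitted concentration of half-maximal effect; plate controls were basal vehicle for no effect and high inhibitor control for full effect; nearly all actives have a fitted effect of over 50% in size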
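Concentration–response in CHO-M1 cells, lithium-potentiated; 30 min at 37C. IP1 detected by competitive TR-FRET after 10 min lysis at RT. Hill-fitted AC50.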
HPGD block: qHTS Assay for Inhibitors of HPGD (15-Hydroxyprostaglandin Dehydrogenase); 15-hydroxyprostaglandin dehydrogenase [NAD(+)] (Homo sapiens), P15428; Potency, µM, inactives show at the highest dose activity change, negative = inhibition, most hits filed as inhibitors; AID 894, 2007; purified HPGD, NADH fluorescence kinetic, PGE2 substrate; 150,000 compounds, 4.3% hits; active = well fitted inhibition curve with a large enough effect, not every such curve was filed as active; inconclusive = small, poorly fitted or top-dose-only effect, or another doubt; inactive = no such curve, though single readings can be large or run the other way; note: potency is the fitted concentration of half-maximal effect
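NADH formation kinetics: reaction with 30 uM PGE2 and 1 mM NAD+ (final), 20 nM enzyme, Tris-HCl pH 8 with Tween 20, after 15 min compound preincubation at room temperature. Fluorescence change, last versus first of five reads.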
* marks the source's active call; other numbers are inactive results; ? = inconclusive; · = not tested or not shown; ! = not active in a repeat; [ ] = dose if it differs, or a comment. Unless noted, calls come from the whole dose curve; as a rule, active = well fitted curve in the direction sought with a large enough effect; inconclusive = small, poorly fitted or top-dose-only effect, or another doubt; inactive = no such curve, though single readings can be large; an effect the other way counts as inactive or inconclusive. Unless noted, % is set by controls: 0 for no effect and ±100 for the full control effect.

SMILES | IMPase cell inh | NPSR antagonist | ALDH1A1 block | PNC inhibitor | IMPase Li inh | HPGD block
CCN(CC(=O)NCc1cccs1)S(=O)(=O)c1cccc(C(C)=O)c1 | 7 | -8%[46.1 µM] | 0% | -83* | -1%[38.3 µM] | -10%
NNC(=O)CSCc1nc(-c2ccc(Cl)cc2)cs1 | · | -13% | 0.71µM* | · | · | ·
COC(=O)c1c(NC(=O)Cn2nc(C(F)F)cc2C(F)F)sc(C)c1C | 4 | -23%[46.1 µM] | 11µM* | ? | 13%[38.3 µM] | 28µM*
O=C1CC(SCc2nc3ccccc3[nH]2)C(=O)N1c1ccc(Cl)cc1 (configuration not stated) | 0 | -3%[46.1 µM] | 25µM* | ? | 9%[38.3 µM] | -10%
CN1CCc2nc(NC(=O)c3cccc(S(=O)(=O)N4CCc5ccccc54)c3)sc2C1 | 4 | -9%[46.1 µM] | 13µM* | -11 | 38%[38.3 µM] | -13%
CCOC(=O)C1CCN(C(=O)COc2ccc(Cl)cc2Cl)CC1 | 5 | -9%[46.1 µM] | -1% | -7 | 6%[38.3 µM] | -1%
COc1cc(/C=C2\SC(=S)N(NS(=O)(=O)c3ccccc3)C2=O)ccc1O | · | -46% | · | · | · | ·
Cc1[nH]n(C(N)=S)c(=O)c1N=Nc1ccc(S(=O)(=O)N2CCCC2)cc1 | 16 | -13%[46.1 µM] | 32µM* | 7 | 7% | -30%
O=S(=O)(c1ccc(Br)s1)N1CCN(c2ccccc2)CC1 | 0 | -19%[46.1 µM] | 11% | -9 | 3%[38.3 µM] | -16%
Cc1nc(SCc2cccc(F)c2)[nH]c(=O)c1C#N | 0 | -7%[46.1 µM] | -11% | 4 | · | ·
c1ccc2c(c1)ccc1nnc(-c3ccc4c(c3)OCO4)n12 | -3 | 1%[46.1 µM] | ? | -9 | 25%[38.3 µM] | ?
O=C(O)CCCNS(=O)(=O)c1ccc2ccccc2c1 | 2 | -18%[46.1 µM] | 3.2µM* | 41 | 12%[38.3 µM] | -14%
O=C(COC(=O)c1ccc(O)cc1)NCc1ccc2c(c1)OCO2 | · | 4% | -4% | · | 4% | ·
CCOC(=O)c1sc(NC(=O)CSc2nc3c(c(=O)n2-c2ccc(C)cc2)SCC3)c(C(=O)OCC)c1C | · | 9% | 9.5µM* | 7 | 6% | -29%
COC(=O)c1ccc(Cn2nc(C)cc2C)cc1 | -4 | -3%[46.1 µM] | 5% | 17 | 24%[38.3 µM] | -7%
CCOCCCNS(=O)(=O)c1cc(Br)cc2c1N(C(=O)C1CC1)CC2 | -3 | -24%[46.1 µM] | 10µM* | -4 | -15%[38.3 µM] | -8%
O=C(Cc1ccc(-n2cccc2)cc1)NCc1ccccc1Cl | · | -6% | -12% | -12 | 0% | -9%
O=C(C1=NN[C@@H]2C(=O)N(c3ccccc3C(F)(F)F)C(=O)[C@H]12)c1ccc2ccccc2n1 | -3 | -1%[46.1 µM] | 8% | -24 | 4% | -8%
O=C(O)CCC(=O)Nc1ccc(N2CCCCCC2)cc1 | 35 | -29%[46.1 µM] | 11µM* | 16 | 71%[38.3 µM] | -16%
CCC1CCCCN1C(=O)CSc1nnc(CNC(=O)COc2ccc(Cl)cc2)o1 (configuration not stated) | -2 | -9%[46.1 µM] | 7.1µM* | -15 | 27%[38.3 µM] | -11%
O=C(COc1ccc(Cl)cc1)NCc1nnc(SCC(=O)NC2CCCC2)o1 | -13 | -3%[46.1 µM] | -6% | -3 | -14%[38.3 µM] | -11%
Nc1ccccc1Nc1ccccc1 | 8 | -3%[46.1 µM] | ? | 11 | 10%[38.3 µM] | -23%
O=C(NCCN1CCCC1)c1ccc2c(=O)n(CCc3ccccc3)c(=O)[nH]c2c1 | 11 | -18%[46.1 µM] | ? | 13 | -17%[38.3 µM] | -23%
O=C(CCCn1c(SCc2cc(=O)n3ccccc3n2)nc2ccccc2c1=O)NCC1CCCO1 (configuration not stated) | · | 12% | ? | · | -4% | ·
Cc1ccc(C2(C)NC(=O)N(CC(=O)NCc3cccs3)C2=O)cc1 (configuration not stated) | · | 26% | 2% | -108* | -9% | ?
SMILES | IMPase cell inh | NPSR antagonist | ALDH1A1 block | PNC inhibitor | IMPase Li inh | HPGD block
N#C/C(=C1\C(=O)Nc2c(Cl)cc(Cl)cc21)c1nnc2n1CCCCC2 | 13 | 10%[46.1 µM] | 3.5µM* | ? | 12%[38.3 µM] | -23%
O=C(NNc1ccc([N+](=O)[O-])cc1)C1CC2CCCC(C1)C2=O (configuration not stated) | 2 | 1%[46.1 µM] | -8% | -109* | -5%[38.3 µM] | -17%
COc1ccc(-c2csc(CCN3N=C(C)CC3=O)n2)cc1 | · | -12% | 2µM* | · | 8% | ·
O=S(=O)(NC1CCN(Cc2ccccc2)CC1)c1ccc2ccccc2c1 | · | -24% | 22µM* | · | 28% | ·
Cc1cc(C(F)F)n2nc(C(=O)Nc3sc4c(c3C#N)CCC(C)C4)nc2n1 (configuration not stated) | 7 | 5%[46.1 µM] | ? | 58 | -8%[38.3 µM] | -18%
O=C(NCc1n[nH]c(=S)n1-c1ccc(F)cc1)c1ccc(S(=O)(=O)N2CCOCC2)cc1 | · | 20% | ? | · | 8% | ·
Cc1ccc(S(=O)(=O)n2nc(C)c(C#N)c2N)cc1 | · | 14% | -5% | -10 | 3% | -7%
CC(=O)C1C(c2ccc(F)cc2)c2c(noc2C)CC1(C)O (configuration not stated) | · | 13% | · | · | · | ·
O=C(c1cccs1)N1CCN=C1SCc1ccccc1F | · | -19% | 2% | · | 9% | ·
Cc1ccc(S(=O)(=O)N(C)C)cc1NC(=S)N1CCc2ccccc21 | · | -9% | 25µM* | · | 1% | ·
CCOC(=O)C(/C=C(\C#N)C(=O)OCC)=C(/N)N1CCN(c2ccc(OC)cc2)CC1 | 5 | -19%[46.1 µM] | 1% | ? | -12%[38.3 µM] | -9%
N#C/C(=C\c1c(N2CCOCC2)nc2ccccn2c1=O)S(=O)(=O)c1ccccc1 | -4 | -14%[46.1 µM] | 13µM* | 1 | -4%[38.3 µM] | 2µM*
COc1ccccc1OCCC(=O)OCC(=O)c1[nH]c(C)c(C(C)=O)c1C | · | 0% | 25µM* | · | 15% | ·
CCOc1ccc2nc(SCC(=O)Nc3cc4c(cc3C(C)=O)OCO4)[nH]c2c1 | 10 | -17%[46.1 µM] | 25µM* | 57 | 2%[38.3 µM] | -24%
O=[N+]([O-])c1cc2oc3c(c2c(C=NCc2ccccc2)c1O)CCCC3 | · | 10µM* | ? | 18 | 15% | -15%
COc1cc(S(=O)(=O)N2CCCCC2)ccc1NC(=O)c1ccc(F)cc1 | -7 | -5%[46.1 µM] | ? | 22 | -19%[38.3 µM] | 10%
C/C(N)=C(/C#N)C(=O)CSc1nnc(Nc2ccccc2C)s1 | 7 | -12%[46.1 µM] | ? | 17 | -16%[38.3 µM] | 28µM*
Cc1cccc(CC2CC(=O)N(C3CCCCC3)C2=O)c1 (configuration not stated) | -1 | -4%[46.1 µM] | ? | ? | -6%[38.3 µM] | -18%
CCc1cc(C(=O)OC)c(NC(=O)CCCC(=O)O)s1 | -2 | -9%[46.1 µM] | -2% | 57 | -10%[38.3 µM] | -23%
Cc1ccc(C(=O)N/C(=C/c2ccccc2)C(=O)NCc2ccncc2)cc1 | · | -14% | · | · | · | ·
O=C(/C=C/c1ccco1)Nc1ccccn1 | 0 | ? | -6% | ? | -1% | -21%
